This is a sample that favours compounds with a hit; in the whole collection about 18% have one here.
TGFb SMAD3 inh: qHTS for Inhibitors of TGF-b | HepG2 CAGA-GFP TGF-b/SMAD3 reporter, GFP fluorescence, 18 h; TGF-beta stimulated, 500 pg/mL final | Potency, µM (doses to about 46.1 µM), inactives show top-dose activity, negative = inhibition, actives largely listed as inhibitors | 1.2% of 410,000 active | AID 588855, 2011; also: potency is read from the fitted curve at half-maximal effect; % is scaled to controls: 0 for no effect and ±100 for the full control effect; nearly all actives have a fitted effect of over 65% in size
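HEPG2 CAGA-GFP, 1000 cells/well; 2 h settle, 37 C; cpd via pin tool; TGF-b 500 pg/mL final; 18 h, 37 C; GFP imaging ex488/em500-530; %Activity normalised to -TGF-b and +DMSO controls; CRC fit, curve class.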
DT40 TDP1 no CPT: qHTS for Inhibitors of human tyrosyl-DNA phosphodiesterase 1 (TDP1): qHTS in cells in absence of CPT; DT40 Tdp1-/- hTDP1 cells, no CPT, ATP luminescence, 48 h; Potency, µM (titrated, usually from 46.2 µM), for the others: at the highest dose activity change, negative = growth inhibition, actives largely listed as inhibitors; 15% of 420,000 active; AID 686978, 2013; also: potency is read from the fitted curve at half-maximal effect; % is scaled to controls: 0 for no effect and ±100 for the full control effect; nearly all actives have a fitted effect of over 55% in size
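Chicken DT40 Tdp1-/- cells complemented with human TDP1, screened without camptothecin (DMSO vehicle only), 400 cells/well. Compounds pin-transferred, cells incubated at 37 °C for at least 48 hr. Growth read as ATP-dependent luminescence (CellTiter-Glo, 30 min at RT).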
HepG2 viability: qHTS for Inhibitors of TGF-b: Cytotox Counterscreen. HepG2 CAGA-GFP viability, ATP luminescence, 18 h. Potency, µM (doses to about 46.1 µM), for inactives: top-dose activity change, negative = cytotoxicity, most hits filed as cytotoxic. 0.76% of 410,000 active; also: potency is read from the fitted curve at half-maximal effect
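CellTiter-Glo luminescence gave cytotoxicity after 18 hours at 37 degrees C. The cells were HepG2 CAGA-GFP in 1% FBS DMEM, stimulated with 500 pg/mL TGF-beta after compound addition. %Activity was normalised to no-cell wells (complete cell-killing) and DMSO (no toxicity), and curves were fitted and classified.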
IL1B secr inh: qHTS for Inhibitors of Inflammasome Signaling: IL-1-beta AlphaLISA Primary Screen; activity change, % at 57.5 µM; THP-1 LPS/ATP IL-1B secretion, AlphaLISA, 16 h; hits give low values; 4.7% of 360,000 active; AID 743279, 2014; in the data active = activity change below about -50%; inconclusive = mostly about -30% to -49%; also: % is scaled to controls: 0 for no effect and ±100 for the full control effect
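Secreted IL-1B measured by AlphaLISA bead assay after 16 h compound exposure of THP-1 cells; compounds (final up to 57.5 uM) added 1 h before LPS (250 ng/mL) and ATP (1.25 mM) stimulation; lower signal means less secretion.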
TDP1 cell CPT: qHTS for Inhibitors of human tyrosyl-DNA phosphodiesterase 1 (TDP1): qHTS in cells in presence of CPT | chicken DT40 Tdp1-/-;hTDP1 cells + 20 nM CPT, ATP luminescence, 48 h | Potency, µM (doses to about 46.2 µM), without a hit: top-dose activity change, negative = growth inhibition, hits mostly inhibitors | 12% of 420,000 active | AID 686979, 2013; also: potency is read from the fitted curve at half-maximal effect; % is scaled to controls: 0 for no effect and ±100 for the full control effect; nearly all actives have a fitted effect of over 55% in size
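Chicken DT40 Tdp1-/- cells stably complemented with human TDP1 were seeded at 400 cells/well in medium containing 20 nM camptothecin, exposed to pin-transferred compounds, and grown at 37 °C for at least 48 hr. Viability was read as ATP luminescence.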
TDP1 block: qHTS Assay for Inhibitors of Tyrosyl-DNA Phosphodiesterase (TDP1) | Tyrosyl-DNA phosphodiesterase 1 (Homo sapiens), Q9NUW8 | recombinant TDP1, AlphaScreen DNA substrate cleavage | Potency, µM (top dose mostly 130 µM), inactives show at the top dose activity change, negative = inhibition, hits mostly inhibitors | 0.28% of 350,000 active | AID 485290, 2010; also: potency is read from the fitted curve at half-maximal effect; % is scaled to controls: 0 for no effect and ±100 for the full control effect; nearly all actives have a fitted effect of over 40% in size
Target sequence (Q9NUW8 whole entry, looked up): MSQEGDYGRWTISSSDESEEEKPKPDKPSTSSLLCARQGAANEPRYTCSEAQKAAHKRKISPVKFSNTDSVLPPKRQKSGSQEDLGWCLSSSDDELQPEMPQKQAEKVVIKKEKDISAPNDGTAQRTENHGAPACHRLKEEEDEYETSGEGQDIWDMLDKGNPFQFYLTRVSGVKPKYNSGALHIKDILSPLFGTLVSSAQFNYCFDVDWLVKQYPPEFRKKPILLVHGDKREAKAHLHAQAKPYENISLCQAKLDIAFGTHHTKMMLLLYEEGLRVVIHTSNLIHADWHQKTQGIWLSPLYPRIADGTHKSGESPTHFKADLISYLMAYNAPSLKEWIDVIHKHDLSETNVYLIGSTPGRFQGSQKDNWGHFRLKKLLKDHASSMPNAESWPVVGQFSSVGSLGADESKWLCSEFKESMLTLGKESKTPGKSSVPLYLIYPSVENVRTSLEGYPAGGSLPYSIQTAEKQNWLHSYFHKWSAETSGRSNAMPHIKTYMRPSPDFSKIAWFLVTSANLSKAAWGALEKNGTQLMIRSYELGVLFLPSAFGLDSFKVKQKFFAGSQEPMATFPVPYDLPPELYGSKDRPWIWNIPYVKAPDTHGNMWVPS
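Tdp1 1 nM final; 15 min RT w/ cpd; substrate 15 nM, 5 min; beads 10 ug/ml, 10 min; AlphaScreen read. Neg ctrl: no enzyme.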
Active calls of the source: *; ! = a repeat was not active; [ ] = dose if it differs, or a comment. Unless noted, calls follow the shape of the dose curve; as a rule, active = well fitted curve in the direction sought with a large enough effect; inconclusive = small, poorly fitted or top-dose-only effect, or another doubt; inactive = no such curve, though single readings can be large; an effect the other way counts as inactive or inconclusive.

Screening CCC(/C=C1\Oc2ccc(OC)cc2N1C)=C\c1sc2ccccc2[n+]1CCCS(=O)(=O)[O-] returned TGFb SMAD3 inh 5%, DT40 TDP1 no CPT inconclusive, HepG2 viability -1%, IL1B secr inh 1 and TDP1 cell CPT -7%.
Screening CNc1ccc(/C=C2\COc3ccccc3C2=O)cc1[N+](=O)[O-] returned TGFb SMAD3 inh 16%, DT40 TDP1 no CPT 12µM*, HepG2 viability 6%, IL1B secr inh 2, TDP1 cell CPT inconclusive and TDP1 block 2%.
NS(=O)(=O)c1ccc(NC(=S)N2CCN(Cc3ccc(Cl)c(Cl)c3)CC2)cc1 was read as TGFb SMAD3 inh -25%, DT40 TDP1 no CPT inconclusive, HepG2 viability -16%, IL1B secr inh -72*, TDP1 cell CPT inconclusive and TDP1 block 0%.
`CC(=O)Nc1cccc(NC(=O)c2cc3c(=O)n4cccc(C)c4nc3n2C)c1` gave TGFb SMAD3 inh -16%, DT40 TDP1 no CPT inconclusive, HepG2 viability -21%, TDP1 cell CPT -29% and TDP1 block 1%.
For O=c1c(-c2cc(O)c(O)c(O)c2)coc2cc(O)c(O)c(O)c12 the results were DT40 TDP1 no CPT inconclusive, TDP1 cell CPT inconclusive and TDP1 block 0.28µM*.
Screening Cc1ccc(NC(=O)c2cc(S(=O)(=O)N3CCOCC3)ccc2Cl)cc1S(=O)(=O)N1CCOCC1 returned TGFb SMAD3 inh 5%, DT40 TDP1 no CPT inconclusive, HepG2 viability 9%, IL1B secr inh 31 and TDP1 cell CPT inconclusive.
Screening O=C(CN(CCc1ccccc1)S(=O)(=O)c1ccccc1)NCc1ccc(Cl)cc1 returned TGFb SMAD3 inh inconclusive, DT40 TDP1 no CPT inconclusive, HepG2 viability -4%, TDP1 cell CPT inconclusive and TDP1 block 5%[12.3 µM].
CNc1nc2c(N)ncnc2n1[C@H]1O[C@@H](CO)[C@H](O)[C@@H]1O was read as TGFb SMAD3 inh -7%, DT40 TDP1 no CPT inconclusive, HepG2 viability -18%, IL1B secr inh -13 and TDP1 cell CPT inconclusive.
`N#Cc1ccc(NC(=O)COC(=O)C2Cc3ccccc3CN2C(=O)c2ccccc2)cc1` (configuration not stated) gave TGFb SMAD3 inh 0%, DT40 TDP1 no CPT 16µM*, HepG2 viability -24%, IL1B secr inh -8, TDP1 cell CPT 9.2µM* and TDP1 block 3%.
`C=CCn1c(SCC(=O)c2c(N)n(C)c(=O)n(C)c2=O)nnc1-c1ccoc1C` gave TGFb SMAD3 inh 6%, DT40 TDP1 no CPT -5%, HepG2 viability -24%, IL1B secr inh 4, TDP1 cell CPT 12% and TDP1 block 2%.
`O=C(Nc1ccc2c(c1)OCO2)c1cc(C2CCCCN2C(=O)c2ccc3ccccc3c2)on1` (configuration not stated) gave TGFb SMAD3 inh -17%, DT40 TDP1 no CPT 15µM*, HepG2 viability -22%, IL1B secr inh -26 and TDP1 cell CPT 18µM*.
COC(=O)c1sccc1S(=O)(=O)N(CC(=O)Nc1cc(C)cc(C)c1)c1ccc(Cl)cc1 was read as TGFb SMAD3 inh inconclusive, DT40 TDP1 no CPT inconclusive, HepG2 viability -32%, TDP1 cell CPT inconclusive and TDP1 block 7%.
`CN(C)Cc1ccccc1-c1nccc(N(C)C)n1` gave DT40 TDP1 no CPT inconclusive, TDP1 cell CPT -12% and TDP1 block -4%[56.1 µM].
`O=C(CSc1ccc(Br)cc1)N1CCN(S(=O)(=O)c2ccccc2)CC1` gave TGFb SMAD3 inh -36%, DT40 TDP1 no CPT -27%, HepG2 viability -19%, IL1B secr inh -9, TDP1 cell CPT 2% and TDP1 block 0%.
For COC(=O)[C@@H]1CCCN1Cc1ccc2c(c1)CN(Cc1ccccc1C)CCO2 the results were DT40 TDP1 no CPT -2% and TDP1 cell CPT 9%[9.04 µM].
Screening Nc1ccc(N=Nc2ccccc2)c(N)n1 returned TGFb SMAD3 inh 61%, DT40 TDP1 no CPT 11µM*!, HepG2 viability -9%, IL1B secr inh -20, TDP1 cell CPT 9.4µM*! and TDP1 block 6%.
`O=C(c1ccc(Br)o1)N1CCN(c2ccc3nnc(-c4ccc(F)cc4)n3n2)CC1` gave TGFb SMAD3 inh -4%, DT40 TDP1 no CPT 18µM*, HepG2 viability -9%, IL1B secr inh -3, TDP1 cell CPT inconclusive and TDP1 block 9%.
Cc1cccc(-c2nc(CSCC(=O)N3CCN(c4cccc(C)c4C)CC3)c(C)o2)c1 was read as TGFb SMAD3 inh inconclusive, DT40 TDP1 no CPT inconclusive, HepG2 viability -67%, TDP1 cell CPT 18µM* and TDP1 block 6%.
Screening CCCCN(CC(O)COc1cccc(C)c1)CC(O)COc1cccc(C)c1 (configuration not stated) returned TGFb SMAD3 inh 16µM*, DT40 TDP1 no CPT 23µM*, HepG2 viability -100%, IL1B secr inh -100* and TDP1 cell CPT inconclusive.
N/C(=N\OC(=O)Cc1ccc(Cl)cc1)c1ccncc1 was read as TGFb SMAD3 inh -4%, DT40 TDP1 no CPT -4%, HepG2 viability -2%, IL1B secr inh 6, TDP1 cell CPT 12% and TDP1 block -2%.
COc1ccccc1N1CCN(C(=O)c2oc3ccc(F)cc3c2C)CC1 was read as TGFb SMAD3 inh -13%, DT40 TDP1 no CPT 16µM*, HepG2 viability -42%, IL1B secr inh 33, TDP1 cell CPT 21µM* and TDP1 block -1%.
Cc1ccc2cc3cc(C(=O)N4CC(C)CC(C)C4)oc3nc2c1 (configuration not stated) was read as TGFb SMAD3 inh 3%, DT40 TDP1 no CPT 23µM*, HepG2 viability -57%, IL1B secr inh -53*, TDP1 cell CPT inconclusive and TDP1 block 1%[56.1 µM].
For COc1ccccc1/C=C(\C#N)c1nc(-c2cc3ccccc3oc2=O)cs1 the results were TGFb SMAD3 inh 8%, DT40 TDP1 no CPT -18%, HepG2 viability -4%, TDP1 cell CPT -15% and TDP1 block 2%[12.3 µM].
`CCN(CC)C(=O)COc1ccc(/C(C)=N/NC(=O)c2ccccc2-n2cccc2)cc1` gave TGFb SMAD3 inh 0%, DT40 TDP1 no CPT inconclusive, HepG2 viability -17%, IL1B secr inh -2, TDP1 cell CPT -15% and TDP1 block 4%.
Screening COc1cccc(-c2cnc(C(O)c3ccc(Cl)cc3)[nH]2)c1 (configuration not stated) returned TGFb SMAD3 inh -1%, DT40 TDP1 no CPT inconclusive, HepG2 viability -2%, IL1B secr inh 35 and TDP1 cell CPT 26µM*.
For COc1ccc2nc3oc(C(=O)Nc4cccc(C(F)(F)F)c4)cc3cc2c1 the results were TGFb SMAD3 inh -10%, DT40 TDP1 no CPT 12µM*, HepG2 viability -18%, TDP1 cell CPT 13µM* and TDP1 block 4%.

Screens deposited in PubChem by National Center for Advancing Translational Sciences (NCATS).
